Experimental data from PubChem BioAssay AID1159580 (chemical genetic matrix, 2015).
Out of some 5,500 compounds screened, about 2,000 (36%) were called active. Not shown: some 18% with an inconclusive outcome. Cut-off read from the data, not from the text of the source: active = normalized growth mostly below about 0.91 (no sharp cut-off); inconclusive = no clear call, values can overlap the other calls; inactive = mostly above about 0.92. Some of the results follow.

Experiment: chemical genetic growth profiling, strain panel (AID 1159580);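 note: tested at 20 µM; growth read once vehicle control cultures reached saturation at 30 °C; 1 = growth at the plate median or of vehicle wells; lower values mean less growth of the strain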
Settings: S. cerevisiae deletion strains, growth OD

Measured: normalized growth

CC(C)=CCCC(C)[C@@H]1CC[C@]2(C)C3=C(CC[C@@]12C)C1(C)CC[C@H](O)C(C)(C)C1CC3 (some centres undefined)
inactive: locus YJL187C, strain SWE1 (second series), active compounds read low 0.995 | locus YJL187C, strain SWE1, active compounds read low 1.06 | locus YJR066W, strain TOR1, active compounds read low 0.866 | locus YKL068W, active compounds read low 1.04 | locus YKL085W, strain MDH1 (second series), active compounds read low 1.03 | locus YKL085W, strain MDH1, active compounds read low 1.03 | locus YKL160W, strain elf1, active compounds read low 1.03 | locus YKR001C, strain vps1, active compounds read low 0.979 | locus YLL001W, strain dnm1, active compounds read low 1.07 | locus YLL041C, strain sdh2, active compounds read low 1.06 | locus YLR027C, strain aat2, active compounds read low 1.07 | locus YLR039C, strain RIC1, active compounds read low 1.24 | locus YLR058C, strain SHM2, active compounds read low 0.996 | locus YLR102C, strain apc9, active compounds read low 1.05 | locus YLR113W, strain HOG1, active compounds read low 0.866 | locus YLR221C, strain rsa3, active compounds read low 1.06 | locus YLR258W, strain gsy2, active compounds read low 1.07 | locus YLR268W, strain sec22, active compounds read low 0.973 | locus YLR320W, strain mms22, active compounds read low 1.05 | locus YLR330W, strain CHS5, active compounds read low 1.06 | locus YLR342W, strain FKS1, active compounds read low 1.05 | locus YLR357W, strain rsc2, active compounds read low 1.13 | locus YLR370C, strain arc18, active compounds read low 1.07 | locus YLR371W, strain rom2, active compounds read low 1.06 | locus YLR384C, strain iki3, active compounds read low 1.07 | locus YLR418C, strain cdc73, active compounds read low 1.15 | locus YML016C, strain PPZ1, active compounds read low 1.06 | locus YML032C, strain rad52, active compounds read low 0.946 | locus YML120C, strain ndi1, active compounds read low 1.03 | locus YML124C, strain tub3, active compounds read low 1.06 | locus YMR058W, strain fet3, active compounds read low 1 | locus YMR078C, strain ctf18, active compounds read low 1.08 | locus YMR125W, strain sto1, active compounds read low 1.07 | locus YMR129W, active compounds read low 1.06 | locus YMR205C, strain PFK2, active compounds read low 1.04 | locus YMR223W, strain ubp8, active compounds read low 0.971 | locus YMR231W, strain pep5, active compounds read low 1.04 | locus YNL067W, strain RPL9B, active compounds read low 1.02 | locus YNL071W, strain lat1, active compounds read low 1.04 | locus YNL128W, strain TEP1, active compounds read low 0.996 | locus YNL183C, strain NPR1, active compounds read low 0.846 | locus YNL209W, strain ssb2, active compounds read low 1.06 | locus YNL248C, strain rpa49, active compounds read low 1.01 | locus YNL250W, strain rad50, active compounds read low 0.996 | locus YNL271C, strain bni1, active compounds read low 1.01 | locus YNL298W, strain CLA4, active compounds read low 0.917 | locus YNL307C, strain MCK1, active compounds read low 1.03 | locus YNL322C, strain KRE1 (second series), active compounds read low 1.08 | locus YNR049C, strain mso1, active compounds read low 1.08 | locus YNR052C, strain pop2, active compounds read low 0.968 | locus YOL012C, strain htz1 1.41 | locus YOR001W, strain rrp6, active compounds read low 1.02 | locus YOR061W, strain CKA2, active compounds read low 0.994 | locus YOR069W, strain VPS5, active compounds read low 1.05 | locus YOR070C, strain gyp1, active compounds read low 1.05 | locus YOR083W, strain WHI5, active compounds read low 0.994 | locus YOR106W, strain vam3, active compounds read low 0.939 | locus YOR136W, strain idh2, active compounds read low 1.02 | locus YOR144C, strain elg1, active compounds read low 1.02 | locus YOR231W, strain MKK1, active compounds read low 0.874 | locus YOR270C, strain vph1, active compounds read low 0.839 | locus YOR290C, strain snf2, active compounds read low 0.992 | locus YOR316C, strain cot1, active compounds read low 1.06 | locus YPL051W, strain arl3, active compounds read low 1.02 | locus YPL078C, strain atp4, active compounds read low 1.02 | locus YPL240C, strain hsp82, active compounds read low 1.05 | locus YPL256C, strain CLN2, active compounds read low 0.994 | locus YPR119W, strain clb2, active compounds read low 1.07 | locus YPR141C, strain kar3, active compounds read low 1.05 | locus YPR163C, strain tif3, active compounds read low 0.975 | locus YPR167C, strain met16, active compounds read low 1.03 | strain wtn01, active compounds read low 0.949
active: locus YKL009W, strain mrt4, active compounds read low 0.775 | locus YKR026C, strain gcn3, active compounds read low 1.09 [resistant] | locus YKR091W, strain srl3, active compounds read low 1.1 [resistant] | locus YLL026W, active compounds read low 1.07 [resistant] | locus YLR262C, strain YPT6 (second series), active compounds read low 0.822 | locus YMR307W, strain GAS1, active compounds read low 1.42 [resistant] | locus YNL233W, strain BNI4, active compounds read low 1.13 [resistant] | locus YOL147C, strain pex11, active compounds read low 1.1 [resistant] | locus YOR080W, strain dia2, active compounds read low 1.09 [resistant] | locus YOR184W, strain ser1, active compounds read low 0.85 | locus YOR265W, strain rbl2, active compounds read low 1.07 [resistant] | locus YPL106C, strain sse1, active compounds read low 1.26 [resistant]
